# Screening results from PubChem BioAssay.
# The list is not random: actives were taken first. Their share in the collection is about 9.3%.
# Rab9 prom act: Rab9 promoter activation; Huh7 Rab9 promoter-luciferase reporter, luminescence, 24 h; Potency, µM (series often up to 9.22 µM), inactives show at the highest dose activation, negative = inhibition, most hits filed as activators; actives 2.8% (n = 320,000); also: % of control where 0% means no effect; nearly all actives have a fitted effect of over 60% in size
#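 Huh7 cells stably carrying Rab9 promoter–luciferase reporter, plated 1500 cells/well, compound added after 2 h and incubated 24 h at 37 °C; luciferase luminescence then read after 10 min with detection reagent.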
# ELG1 DNA repair: blocks ELG1-dependent DNA repair in HEK293T cells; HEK293T ELG1-luciferase reporter, luminescence, 16 h; DNA damage induced by 5-fluorouridine; actives 2.3% (n = 330,000); Potency, µM (series often up to 46.1 µM), inactives show at the top dose activity change, negative = inhibition, most hits filed as inhibitors; also: % is scaled to controls: 0 for no effect and ±100 for the full control effect; nearly all actives have a fitted effect of over 55% in size
#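 Step one: seed 2,000 cells per well. Step two: pin-transfer compound or DMSO alongside 5-fluorouridine. Step three: incubate 16 hr, 37 °C, 5% CO2. Step four: add ONE-Glo, wait 30 min, read luminescence.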
# FLuc counter: counter-screen for miR-21 project: firefly luciferase inhibitors or activators; P08659; Potency, µM (series often up to 57.5 µM), for the others: top-dose activity change, negative = inhibition, actives largely listed as inhibitors; actives 6.9% (n = 360,000); purified FLuc, Km substrates, luminescence inhibition;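 also: plate controls were vehicle for no effect and reference inhibitor for full effect; nearly all actives have a fitted effect of over 55% in size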
# Target sequence (P08659 whole entry, looked up): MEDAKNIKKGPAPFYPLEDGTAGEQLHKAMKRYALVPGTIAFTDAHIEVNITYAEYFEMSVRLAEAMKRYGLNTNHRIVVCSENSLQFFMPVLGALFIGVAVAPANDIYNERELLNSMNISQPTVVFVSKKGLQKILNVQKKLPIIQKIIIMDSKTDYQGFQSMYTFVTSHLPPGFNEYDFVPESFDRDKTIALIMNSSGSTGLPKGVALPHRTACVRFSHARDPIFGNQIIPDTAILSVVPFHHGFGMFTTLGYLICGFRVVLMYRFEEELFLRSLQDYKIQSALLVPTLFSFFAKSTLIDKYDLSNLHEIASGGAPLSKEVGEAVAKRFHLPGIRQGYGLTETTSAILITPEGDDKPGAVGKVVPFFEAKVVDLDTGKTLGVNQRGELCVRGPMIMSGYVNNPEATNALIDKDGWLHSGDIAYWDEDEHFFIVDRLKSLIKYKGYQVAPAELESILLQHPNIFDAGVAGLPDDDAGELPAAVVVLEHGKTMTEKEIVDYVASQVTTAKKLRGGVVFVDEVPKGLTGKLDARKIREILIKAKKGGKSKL
#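 Purified P. pyralis luciferase, 10 nM final, with Km-level 10 uM D-luciferin and 10 uM ATP in 50 mM Tris acetate pH 7.5, 10 mM Mg acetate, 0.01% Tween-20, 0.05% BSA; 6-point qHTS titration about 60 µM downward; luminescence read.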
# NPC1 prom act: activates the NPC1 promoter; AID 485313; Huh7 NPC1 promoter luciferase reporter, 24 h; Potency, µM (titrated, usually from 9.22 µM), for inactives: top-dose activation, hits mostly activators; actives 2.4% (n = 320,000); also: % of control where 0% means no effect; nearly all actives have a fitted effect of over 60% in size
#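 Luminescence read-out of NPC1 promoter-driven luciferase in stably transfected Huh7 cells; compounds delivered in DMSO and left 24 h at 37C, 5% CO2, qHTS titration format.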
# SMN2 splice enh: enhancers of SMN2 splice variant expression. HEK293 SMN2-luciferase splicing reporter, luminescence, 30-36 h. Potency, µM (series often up to 46.1 µM), inactives show at the highest dose activity change, positive = activation, usual class: activators. actives 2.8% (n = 210,000). AID 1458; also: % of control where 0% means no effect; nearly all actives have a fitted effect of over 55% in size
#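 qHTS luciferase splicing reporter: luminescence rises when SMN2 exon 7 is included in transfected HEK293 cells. Compound exposure lasted 30-36 h at 37C, with 4.5 mM final sodium butyrate as control, followed by a ONE-Glo read.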
# ELG1 genotox: genotoxicity induction in ELG1-luciferase HEK293T cells; Potency, µM (top dose mostly 46 µM), inactives show at the highest dose activity change, positive = activation, most hits filed as activators; actives 1.3% (n = 330,000); HEK293T ELG1-luciferase reporter, luminescence, 16 h; also: % of control where 0% means no effect; nearly all actives have a fitted effect of over 60% in size
#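 Luminescence read-out: rising ELG1-luciferase signal, reflecting elevated ELG1 protein under genetic stress, flags genotoxic compounds. Cells were treated for 16 hr at 37 °C before ONE-Glo detection.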
# * marks the source's active call; other numbers are inactive results; ? = inconclusive; / = no result given; [ ] = another dose, or the depositor's remark. Calls follow the shape of the dose curve; as a rule, active = well fitted curve in the direction sought with a large enough effect; inconclusive = small, poorly fitted or top-dose-only effect, or another doubt; inactive = no such curve, though single readings can be large; an effect the other way counts as inactive or inconclusive. Potency is read from the fitted curve at half-maximal effect.
SMILES,Rab9 prom act,ELG1 DNA repair,FLuc counter,NPC1 prom act,SMN2 splice enh,ELG1 genotox
CC(=O)c1ccc(OCC(O)CN2CCN(CCN3C(=O)c4cccc5cccc(c45)C3=O)CC2)cc1 (configuration not stated),-2%,23µM*,0%,-7%,-3%,-6%
O=C(Cn1nnc(-c2ccccc2)n1)N/N=C/c1cc([N+](=O)[O-])ccc1O,10%,-27%,-10%,-1%,/,9%
CC(=O)c1cnc2nc(SCc3ccc(C)cc3)nn2c1C,4%,2%,-7%,-3%,/,0%
COc1nc(-c2ccccc2)ccc1-c1noc(-c2cccnc2)n1,?,?,?,27%,/,-4%
Cc1cccc(C)c1-n1nnnc1SCSc1nnnn1-c1c(C)cccc1C,-5%,?,9%,1%,-24%,0%
C=CCN(CC=C)CCOc1ccc(C)cc1[N+](=O)[O-],16%,?,24µM*,15%,6%,6%
O=C(N/N=C/c1c[nH]c2ccccc12)c1cc(Br)ccc1O,14%,20%,27µM*,19%,/,6%
Cc1nn(-c2ccccc2)c(C)c1Cc1ccc(O)cc1,?,?,24µM*,?,/,3%
CSc1ncccc1C(=O)Nc1ccc(OC(F)(F)F)cc1,1%,3%,-13%,-1%,-5%,-1%
CCOc1ccc(-n2c(C)c(C(C)=O)c3cc(OC(C)=O)ccc32)cc1,-3%,6.5µM*,3%,1%,/,-20%
N#Cc1ccc(NC(=O)CCc2nc3ccccc3s2)cc1,-3%,-3%,-11%,0%,9%,-3%
O=C(COC(=O)C1CC1)Nc1ccc(Oc2ccccc2)cc1,?,10%,21µM*,-2%,6%,-2%
NC(N)=Nc1nc(C2COc3ccccc3O2)cs1 (configuration not stated),1.3µM*,?,3.4µM*,1.6µM*,4.5µM*,?
Cc1ccc2cc(/C=N/NC(=O)CN3CCOCC3)c(Cl)nc2c1,24%,?,-14%,9%,-3%,5%
COc1ccc2[nH]c(-c3ccccc3)cc2c1,0.89µM*,?,6µM*,1.6µM*,/,?
COC(=O)CC1C(C)(C)C(O)C2CC3=C4CC(O)OC(c5ccoc5)[C@]4(C)CCC3[C@@]1(C)C2=O (some centres not stated),/,/,/,/,4%,/
C=CCn1c(C)cc(C(=O)CSc2nc3ccccc3[nH]2)c1C,0.32µM*,?,0.3µM*,0.13µM*,-59%,?
CCCc1nc2ccccc2c(=O)n1/N=C/c1ccc(O)cc1,?,12µM*,2%,2%,-6%,-5%
CC(C)c1ccc2[nH]c3nc(SCC(=O)N4CCOCC4)nnc3c2c1,4%,0%,6.7µM*,-1%,?,-7%
Cc1ccc(N=Cc2cc(Cl)cc(Cl)c2O)nc1,-8%,-12%,5%,-3%,28%,-1%
CCCC1(C(=O)OCC)NC(c2ccc(OC)cc2OC)C2C(=O)N(c3ccccc3)C(=O)C21 (configuration not stated),0%,12µM*,1%,-3%,3%,-4%
O=C(NCCc1ccc(Cl)cc1)C1CCN(C(=O)N2CCOc3ccccc32)CC1,-3%,?,7%,-1%,/,-8%
CC(C)S(=O)(=O)c1csc(NC(=O)Nc2cc(Cl)ccc2Cl)c1Cl,-5%,21µM*,?,1%,/,-10%
O=C1[C@@H](Oc2ccccc2)[C@@H](c2cnc3ccccc3c2)N1c1ccccc1,/,16µM*,/,/,/,-12%
CCCc1nc2ccccc2c(C(=O)OCC(=O)NC2CC2)c1CC,/,?,/,/,/,-6%
SMILES,Rab9 prom act,ELG1 DNA repair,FLuc counter,NPC1 prom act,SMN2 splice enh,ELG1 genotox
CC(=O)N/C(=C\c1ccccc1)C(=O)OCC(=O)c1ccc(F)cc1,-2%,13%,-1%,-3%,/,0%
Cc1ccc(NC(=O)c2ccc(C(C)(C)C)cc2)cc1[N+](=O)[O-],?,?,6µM*,?,15%,?
COc1cccc(C(C(=O)NC2CCCCC2)N(C(=O)c2ccco2)c2ccccc2OC)c1 (configuration not stated),1%,0%,1%,-5%,/,7%
Cn1c(=O)c2c(nc(CN3CCN(c4ccccc4)CC3)n2Cc2c(F)cccc2Cl)n(C)c1=O,2%,10µM*,1%,-5%,-21%,-6%
CN(C)c1ccc(/C=C2\C(=O)Nc3ccccc32)cc1,3.7µM*,/,/,1.5µM*,3.2µM*,/
CC(=O)COc1ccc(-c2csnn2)cc1,26%,?,-14%,15%,/,14%
CCc1nn(CC(=O)NCc2ccc(C)cc2)c(=O)c2cc3occc3n12,/,/,-6%,/,-5%,/
COc1cc(C(=O)Nc2ccc(O)cc2C(=O)O)ccc1OC(C)=O,-5%,3%,12µM*,2%,/,2%
Cc1cccc(C(=O)Nc2c(-c3ccc(F)cc3)nc3ccccn23)c1,/,/,-7%,/,0%,/
COC(=O)[C@@]1(Cc2ccc(OC)cc2)[C@H]2c3cc(C(=O)N(C)C)n(Cc4ccsc4Br)c3C[C@H]2CN1C(=O)c1ccccc1,/,/,/,/,-29%,/
Cc1nnc(C)n1/N=C/c1cc(Br)cc(Br)c1O,0%,5%,0%,-1%,/,-1%
O=C(Nc1nnc(-c2ccccc2)o1)c1cc(Cl)sc1Cl,-4%,14%,1%,4%,?,-3%
COc1cc(OC)cc(C(=O)OCC(=O)Nc2ccc3[nH]c(=O)[nH]c3c2)c1,3%,0%,6%,3%,/,1%
O=C(/C=C/c1ccc2c(c1)OCO2)Nc1ccc(Cl)cn1,0.56µM*,?,1.9µM*,1.1µM*,10µM*,2.1µM*
Cc1cc(=O)n2[nH]c(-c3cccnc3)nc2n1,1%,7%,17µM*,-4%,-24%,1%
CCc1ccc(NC(=O)N2CCCCCC2)cc1,1.8µM*,?,13µM*,2.2µM*,/,21µM*
COC(=O)c1c(NC(NC(=O)C(C)C)C(Cl)(Cl)Cl)sc2c1CCCC2 (configuration not stated),-5%,?,4%,-3%,-15%,1%
CCN(CC(=O)Nc1c(C(=O)OC)[nH]c2ccccc12)c1ccc2c(c1)OCO2,-1%,?,2%,-1%,-26%,-19%
COc1cc(CCC(=O)N2CCN(c3cccc(C)c3C)CC2)cc(OC)c1OC,2%,18µM*,-1%,-4%,/,-8%
CCC(C)C(NC(=O)c1ccc(Cl)cc1)C(=O)O (configuration not stated),2%,11%,3%[2.3 µM],2%,/,0%
Cc1ccc(-c2cn3nc(N4CCCC(C(=O)NCc5ccccc5F)C4)sc3n2)cc1 (configuration not stated),/,/,6µM*,/,/,/
